# System: Trypanosoma cruzi
# Experiment: Trypanosoma cruzi phosphomannomutase and mannose-1-phosphate guanylyltransferase assay
# Type: functional
# Set-up: scale not given: direction of the effect not stated beside the values
# Conditions: 10 µM
row,SMILES,Percent Effect [%]
1,COCCNC(=O)C(C)n1cc(Br)cn1 (stereo not drawn),0.492
2,Cn1nccc1C1CCN(Cc2csc(-c3ncccn3)n2)CC1,6.96
3,Cc1ccc(NS(=O)(=O)CC2=NC(=O)n3cccc3C2=O)cc1,1.97
4,COc1ccc(C)cc1S(=O)(=O)NCC(c1cccn1C)N(C)C (stereo not drawn),-5.49
5,CSc1ccc(CNC(c2ccccc2)c2nccn2C)cc1 (stereo not drawn),7.71
6,CCCNC(=O)N1CCN(Cc2cc(C)no2)CC1,6.07
7,CN(Cc1ccco1)Cc1ccccc1CNC(=O)c1ccncc1,0.386
8,CCc1c(C)sc(NC(=O)CN2CCN(CC)CC2)c1C(=O)OC,2.62
9,COc1ccc(CN(Cc2cncn2C)CC2CCCO2)cc1OC (stereo not drawn),-2.37
10,O=c1ccc(-c2cccs2)nn1CN1CCN(Cc2ccccc2)CC1,5.3
11,COCC1Cn2nnc(-c3cnn(C)c3)c2CN1Cc1ccc(C)s1 (stereo not drawn),1.37
12,CC1CCCCN1c1nc2c(c(=O)[nH]1)CCN(Cc1cccnc1)C2 (stereo not drawn),0.79
13,O=C(Nc1ccccc1)C1CN(CC2CC2)CC12CCOCC2 (stereo not drawn),-0.579
14,COCCN1C[C@H]2CC[C@@]3(N=C(C)N(CC4CC4)C3=O)[C@H]2C1,-0.391
15,CC(C)c1cc(C(=O)N2CCN(Cc3ccsc3)CC2)n[nH]1,5.57
16,CCc1c(C(=O)NC2CCS(=O)(=O)C2)cnn1-c1ccc(F)cc1 (stereo not drawn),8.21
17,CS(=O)(=O)N1CCCC12CCCN(S(=O)(=O)c1cc(F)cc(F)c1)C2 (stereo not drawn),-3.23
18,COc1ccc(C2CCCCCN2S(=O)(=O)N(C)C)cc1 (stereo not drawn),-0.291
19,CC(Cn1ccnc1)NC(=O)NCCNC(=O)C(C)C (stereo not drawn),0.94
20,O=C(NCCCn1cncn1)NCC(c1ccco1)N1CCCCC1 (stereo not drawn),-5.39

row,SMILES,Percent Effect [%]
1,CNC(=O)c1cc2c(nc1NCC(C)C)CCN(S(=O)(=O)C1CC1)CC2,-3.23
2,COCCN(C)CC(=O)N1C[C@H]2CC[C@@H]1CN(C(=O)c1ccncc1)C2,-5.75
3,Cc1nn(CC(C)C)c(N(C)C)c1CNCc1cc2ccccc2[nH]1,-2.17
4,CN(C)Cc1ccnc(C2CCCN2Cc2ccncc2)n1 (stereo not drawn),6.72
5,O=C([C@H]1COC[C@H]2CN(Cc3ccco3)C[C@H]21)N1CCCO1,4.63
6,Cc1cc(C)c(CNC(=O)C2CCCN(c3cnccn3)C2)c(=O)[nH]1 (stereo not drawn),-4.13
7,COCCNC(=O)C[C@@H]1COC[C@H]2CN(C(=O)c3cnccn3)C[C@@H]12,6.15
8,CN(C)[C@@H]1CCN(c2ncccn2)[C@H]1Cc1ccncc1,5.01
9,CC(CNCc1ccncc1)Oc1ccccn1 (stereo not drawn),0
10,COc1ncccc1CN1Cc2nnn(C)c2C(COCC2CC2)C1 (stereo not drawn),-5.62
11,Cc1noc2nc(C3CCN(Cc4ccncc4)CC3)cc(C(F)F)c12,-0.79
12,CSc1ncccc1C(=O)N1C[C@H]2CC[C@@H]1CN(c1cnccn1)C2,-3.44
13,CC(C(=O)Nc1ccc(N2CCCC2)nc1)n1ccnc1 (stereo not drawn),0.0943
14,Cc1ccc(Cl)cc1C(=O)N1CCC2(CC1)c1ccccc1[C@@H](N)[C@@H]2O,9.85
15,Cc1nc(CN2CCN(C(=O)c3ccn(C)c(=O)c3)CC2)cs1,2.15
16,CNS(=O)(=O)c1ccc(C(=O)N2CCCC2c2ccccc2)o1 (stereo not drawn),2.15
17,CS(=O)(=O)NCC1CCCCN1C(=O)Nc1cccnc1N1CCCC1 (stereo not drawn),7.89
18,Cc1cccc(N2CCN(CCNC(=O)C(C)n3cncn3)CC2)c1 (stereo not drawn),3.83
19,CCn1nc(CC(C)C)cc1C(=O)NCCCOC,0.291

# Target: T1, Arginase-2, mitochondrial (Homo sapiens) (UniProt P78540)
# T1 sequence (whole entry): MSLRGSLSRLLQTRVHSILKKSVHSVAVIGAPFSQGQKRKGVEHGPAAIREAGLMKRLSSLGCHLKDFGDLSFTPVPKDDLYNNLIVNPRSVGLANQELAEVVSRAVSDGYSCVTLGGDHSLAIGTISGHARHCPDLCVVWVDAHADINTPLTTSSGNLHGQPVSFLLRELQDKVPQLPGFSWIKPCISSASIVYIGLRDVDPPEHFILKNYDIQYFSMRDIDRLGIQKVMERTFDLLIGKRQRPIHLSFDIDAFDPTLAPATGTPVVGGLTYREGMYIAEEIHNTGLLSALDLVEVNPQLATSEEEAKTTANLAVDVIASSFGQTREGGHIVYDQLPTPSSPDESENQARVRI
# Experiment: in vitro enzyme assay to detect the production of urea directly proportional to the activity of Arginase II; further: in the data most compounds retested in dose-response had high values
# Type: functional
# Set-up: scale not given: direction of the effect not stated beside the values
# Conditions: 33.3 µM
row,SMILES,Percent Effect [%]
1,COCCNC(=O)C(C)n1cc(Br)cn1 (stereo not drawn),-2.76
2,Cn1nccc1C1CCN(Cc2csc(-c3ncccn3)n2)CC1,-0.554
3,Cc1ccc(NS(=O)(=O)CC2=NC(=O)n3cccc3C2=O)cc1,-3.7
4,COc1ccc(C)cc1S(=O)(=O)NCC(c1cccn1C)N(C)C (stereo not drawn),1.36
5,CSc1ccc(CNC(c2ccccc2)c2nccn2C)cc1 (stereo not drawn),-2.77
6,CCCNC(=O)N1CCN(Cc2cc(C)no2)CC1,-2.16
7,CN(Cc1ccco1)Cc1ccccc1CNC(=O)c1ccncc1,0
8,CCc1c(C)sc(NC(=O)CN2CCN(CC)CC2)c1C(=O)OC,0
9,COc1ccc(CN(Cc2cncn2C)CC2CCCO2)cc1OC (stereo not drawn),3.94
10,O=c1ccc(-c2cccs2)nn1CN1CCN(Cc2ccccc2)CC1,-10.4
11,COCC1Cn2nnc(-c3cnn(C)c3)c2CN1Cc1ccc(C)s1 (stereo not drawn),18.3
12,CC1CCCCN1c1nc2c(c(=O)[nH]1)CCN(Cc1cccnc1)C2 (stereo not drawn),2.09
13,O=C(Nc1ccccc1)C1CN(CC2CC2)CC12CCOCC2 (stereo not drawn),-8.42
14,COCCN1C[C@H]2CC[C@@]3(N=C(C)N(CC4CC4)C3=O)[C@H]2C1,-0.417
15,CC(C)c1cc(C(=O)N2CCN(Cc3ccsc3)CC2)n[nH]1,18.1
16,CCc1c(C(=O)NC2CCS(=O)(=O)C2)cnn1-c1ccc(F)cc1 (stereo not drawn),1.9
17,CS(=O)(=O)N1CCCC12CCCN(S(=O)(=O)c1cc(F)cc(F)c1)C2 (stereo not drawn),-2.23
18,COc1ccc(C2CCCCCN2S(=O)(=O)N(C)C)cc1 (stereo not drawn),18.1
19,CC(Cn1ccnc1)NC(=O)NCCNC(=O)C(C)C (stereo not drawn),-4.6
20,O=C(NCCCn1cncn1)NCC(c1ccco1)N1CCCCC1 (stereo not drawn),5.26

row,SMILES,Percent Effect [%]
1,CNC(=O)c1cc2c(nc1NCC(C)C)CCN(S(=O)(=O)C1CC1)CC2,-1.24
2,COCCN(C)CC(=O)N1C[C@H]2CC[C@@H]1CN(C(=O)c1ccncc1)C2,1.56
3,Cc1nn(CC(C)C)c(N(C)C)c1CNCc1cc2ccccc2[nH]1,-3.21
4,CN(C)Cc1ccnc(C2CCCN2Cc2ccncc2)n1 (stereo not drawn),-4.41
5,O=C([C@H]1COC[C@H]2CN(Cc3ccco3)C[C@H]21)N1CCCO1,-47.9
6,Cc1cc(C)c(CNC(=O)C2CCCN(c3cnccn3)C2)c(=O)[nH]1 (stereo not drawn),-1.53
7,COCCNC(=O)C[C@@H]1COC[C@H]2CN(C(=O)c3cnccn3)C[C@@H]12,1.6
8,CN(C)[C@@H]1CCN(c2ncccn2)[C@H]1Cc1ccncc1,1.38
9,CC(CNCc1ccncc1)Oc1ccccn1 (stereo not drawn),-15.3
10,COc1ncccc1CN1Cc2nnn(C)c2C(COCC2CC2)C1 (stereo not drawn),3.23
11,Cc1noc2nc(C3CCN(Cc4ccncc4)CC3)cc(C(F)F)c12,-4.41
12,CSc1ncccc1C(=O)N1C[C@H]2CC[C@@H]1CN(c1cnccn1)C2,-29
13,CC(C(=O)Nc1ccc(N2CCCC2)nc1)n1ccnc1 (stereo not drawn),-8.82
14,Cc1ccc(Cl)cc1C(=O)N1CCC2(CC1)c1ccccc1[C@@H](N)[C@@H]2O,-2.38
15,Cc1nc(CN2CCN(C(=O)c3ccn(C)c(=O)c3)CC2)cs1,-4.52
16,CNS(=O)(=O)c1ccc(C(=O)N2CCCC2c2ccccc2)o1 (stereo not drawn),-3.6
17,CS(=O)(=O)NCC1CCCCN1C(=O)Nc1cccnc1N1CCCC1 (stereo not drawn),0
18,Cc1cccc(N2CCN(CCNC(=O)C(C)n3cncn3)CC2)c1 (stereo not drawn),-3.96
19,CCn1nc(CC(C)C)cc1C(=O)NCCCOC,4.86

# From ChEMBL document CHEMBL3988442, “University of Dundee, Small-Polar-MMV Screening Library” (2021)
